# Laboratory results reported in PubChem BioAssay.
# Assay: inhibitors of PAF-induced NFkB signaling in CF airway cells, dose response, cell-based, uHTS hits, panel, cytotoxicity readout (AID 624344)
# Details: CF bronchial epithelial cells, PAF-induced NFkB reporter inhibition, with PAF, run 2; at 79 µM (top of the series) unless noted
row,SMILES,inhibition
1,CC(=O)Oc1c(Cl)cc(N(C(C)=O)S(=O)(=O)c2ccccc2)c2ccccc12,108%
2,COc1ccc(-c2cnc(N)nc2-c2ccc(OC)cc2O)cc1,102%
3,COc1ccc(Nc2nc(-c3cccs3)nc3ccccc23)cc1S(=O)(=O)N1CCOCC1,102%
4,Cc1ccc2[nH]cc(C(=O)CCl)c2c1,72%
5,CCc1ccc(Nc2n[n+](-c3ccccc3)c(-c3c(Cl)cccc3Cl)s2)cc1,101%
6,Cc1c(NC(=O)c2cc(-c3cccs3)nc3ccccc23)c(=O)n(-c2ccccc2)n1C,103%
7,c1csc(Cc2nn3c(-c4ccncc4)nnc3s2)c1,102%
8,Cc1ccc(CNc2ncnc3ccc(-c4ccc(CO)o4)cc23)o1,99.1%
9,COc1cc(O)cc2cc3c(c(O)c12)C(=O)CC(C)(O)O3 (centres undefined),108%
10,c1cc(-c2nnc3sc(C4CCCCC4)nn23)ccn1,109%
11,O=C(Nc1ccc(Br)c2ccccc12)c1ccc2ccccc2c1O,104%
12,O=C1OC(Nc2nc(-c3ccc(F)cc3)cs2)c2ccccc21 (centres undefined),113%
13,Brc1ccc2ncnc(NCc3ccccc3)c2c1,104%
14,O=c1cc(-c2ccccc2Cl)oc2c([N+](=O)[O-])c(O)cc(O)c12,109%
15,Cc1nnc(SCC(=O)N2CCC(c3noc4ccc(F)cc34)CC2)s1,112%
16,COc1cc(O)c(CC=C(C)C)c(O)c1C(=O)CCc1ccc(O)cc1,104%
17,Oc1ccc(Cl)cc1Cc1cc(Cl)ccc1O,107%
18,Brc1ccc2ncnc(NCc3ccco3)c2c1,105%
19,COC(=O)c1ccc2c(c1)C(C)(C)C(/C=C/c1ccccc1O)=[N+]2C,80.5%
